From PubChem BioAssay
A selection: hits, their analogues and other compounds. The true share with any hit is near 0.84%.
G6PDH counter: L. mesenteroides G6PDH inhibition counter-screen; inhibition, % at 5 µM; 200,000 compounds, 0.12% hits; Purified L. mesenteroides G6PDH, diaphorase/resazurin coupled fluorescence, 45 min; in the data active = inhibition above about 50%
DTT redox prof: compounds producing H2O2 with reducing agent – biochemical, NIH compound library profiling, artefact control for MLSCN library redox annotation, primary screen | DTT-dependent redox cycling H2O2, phenol red/HRP absorbance; 100% = 100 µM peroxide control, 0% = buffer | activation, % at 10 µM | 200,000 compounds, 0.03% hits;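 active = activation of at least 50% relative to the plate's high and low controls in the primary single-dose screen; inactive = activation below 50%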;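 note: compound incubated with DTT at 0.8 mM final as the reducing agent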
Tb hexokinase: blocks Trypanosoma brucei hexokinase 1 activity; AID 1430; inhibition, % at 10 µM; 220,000 compounds, 0.11% hits; recombinant TbHK1, G6PDH-coupled NADH A340;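 active = inhibition of 50% or more in the single-dose primary screen; inactive = inhibition below 50%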
S1P3 antag: blocks the human S1P3 receptor | Q99500 | CHO S1P3 NFAT-BLA reporter, FRET fluorescence, antagonist mode | inhibition, % at 4.98 µM | 170,000 compounds, 0.27% hits;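 active = inhibition above the plate cutoff, the mean inhibition of test wells on that plate plus 3 SD, cut at about 28% in these data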;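 note: cells challenged with S1P at its EC80 of 0.8 µM; blue over green emission ratio from cleaved BLA substrate after 4 h stimulation; 0% = S1P-stimulated wells and 100% = unstimulated DMSO-only wells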
p97 ATPase inh: human p97 ATPase inhibition; P55072; recombinant p97 ATPase, Kinase-Glo ATP luminescence, 3 h; inhibition, % at 8 µM; 220,000 compounds, 0.42% hits; AID 1481; in the data active = inhibition above about 15%;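 note: 0% = DMSO vehicle and 100% = wells lacking enzyme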
Target sequence (P55072 whole entry, looked up): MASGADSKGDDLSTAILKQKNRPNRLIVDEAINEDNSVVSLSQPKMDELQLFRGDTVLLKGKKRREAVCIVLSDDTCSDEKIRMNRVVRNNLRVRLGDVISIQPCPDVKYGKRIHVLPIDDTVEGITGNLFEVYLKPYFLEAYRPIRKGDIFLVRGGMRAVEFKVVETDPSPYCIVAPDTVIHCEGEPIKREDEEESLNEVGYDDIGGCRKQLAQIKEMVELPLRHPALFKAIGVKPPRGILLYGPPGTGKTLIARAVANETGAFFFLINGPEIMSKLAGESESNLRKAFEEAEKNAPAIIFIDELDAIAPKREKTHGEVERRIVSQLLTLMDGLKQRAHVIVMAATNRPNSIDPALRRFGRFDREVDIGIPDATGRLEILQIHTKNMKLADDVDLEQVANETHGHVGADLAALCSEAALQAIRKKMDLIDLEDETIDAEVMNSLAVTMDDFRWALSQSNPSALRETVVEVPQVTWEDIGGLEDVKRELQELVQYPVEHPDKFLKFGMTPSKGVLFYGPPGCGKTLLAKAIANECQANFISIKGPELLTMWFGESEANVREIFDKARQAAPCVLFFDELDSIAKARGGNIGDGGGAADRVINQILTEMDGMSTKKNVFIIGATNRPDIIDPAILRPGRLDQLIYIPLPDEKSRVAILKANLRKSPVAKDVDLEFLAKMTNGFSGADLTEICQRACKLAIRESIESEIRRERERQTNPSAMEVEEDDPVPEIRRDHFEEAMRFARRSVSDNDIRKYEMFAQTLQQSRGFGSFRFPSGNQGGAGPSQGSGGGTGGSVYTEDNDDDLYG
p97 inh conf: human p97 ATPase inhibition, confirmation; inhibition, % at 8 µM; shares compounds with p97 ATPase inh; 760 compounds, 44% hits; recombinant p97 ATPase, Kinase-Glo ATP luminescence;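 active = percent inhibition of p97 ATPase above a set limit, the primary screen's mean plus 3 SD, cut at about 15% in these data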;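 note: 0% = DMSO wells and 100% = wells lacking p97 protein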
* hit, by the source's call.

How did Cc1ccc(C)n1-c1ccc(C(=O)NCc2cccnc2)cc1 do in these assays?
G6PDH counter: 1; DTT redox prof: 0; Tb hexokinase: -2; S1P3 antag: -8; p97 ATPase inh: 0

What do the screens show for `COc1ccc(C(=O)NNS(=O)(=O)c2ccccc2)cc1`?
G6PDH counter: 10; DTT redox prof: 0; Tb hexokinase: -1; S1P3 antag: 7; p97 ATPase inh: 2

How did Cc1cc(=O)[nH]c(N/N=C/c2ccccn2)n1 do in these assays?
G6PDH counter: 10; DTT redox prof: 0; Tb hexokinase: -8; S1P3 antag: 3; p97 ATPase inh: -7

How did Oc1ccccc1Nc1nc(NCc2ccccc2)c2ccccc2n1 do in these assays?
G6PDH counter: 14; DTT redox prof: 0; Tb hexokinase: -14; S1P3 antag: -4; p97 ATPase inh: 26*; p97 inh conf: 31*

How did CCN(CC)c1cccc(OC2=NS(=O)(=O)c3ccccc32)c1 do in these assays?
G6PDH counter: 23; DTT redox prof: 2; Tb hexokinase: 6; S1P3 antag: 20; p97 ATPase inh: 19*; p97 inh conf: 9

How did CCCC(C(=O)NCC1CCCO1)N(Cc1ccco1)C(=O)CNS(=O)(=O)c1ccc(F)cc1 (configuration not stated) do in these assays?
G6PDH counter: 3; DTT redox prof: 0; Tb hexokinase: -2; S1P3 antag: -15; p97 ATPase inh: 1

What do the screens show for `COc1ccc(OC)c2sc(NC(=O)CCSc3ccccc3)nc12`?
G6PDH counter: -23; DTT redox prof: -1; Tb hexokinase: 0; p97 ATPase inh: 5

Results for CC1(C)CC(=O)C2=C(C1)N(c1ccccc1)C(=O)CC2c1ccsc1 (configuration not stated) ?
G6PDH counter: 2; DTT redox prof: -1; Tb hexokinase: -2; p97 ATPase inh: -6

What do the screens show for `CC(=O)Nc1ccc2c(c1)OCCO2`?
G6PDH counter: 4; DTT redox prof: 3; Tb hexokinase: 5; p97 ATPase inh: 63*; p97 inh conf: 5

How did CCCCn1c(NC(=O)c2ccco2)c(S(=O)(=O)c2ccc(C)cc2)c2nc3ccccc3nc21 do in these assays?
G6PDH counter: 38; DTT redox prof: 5; Tb hexokinase: -4; S1P3 antag: -13; p97 ATPase inh: 27*; p97 inh conf: 8

Results for CC1=CC(C)(C)N(C(=O)CSc2nnc(N)s2)c2ccccc21 ?
G6PDH counter: 4; DTT redox prof: 0; Tb hexokinase: 30; S1P3 antag: -6; p97 ATPase inh: 1

Results for O=C(/C=C/c1cn(CC(O)CN2CCCCCC2)c2ccccc12)c1cccs1 (configuration not stated) ?
G6PDH counter: -22; DTT redox prof: 2; Tb hexokinase: -5; S1P3 antag: 19; p97 ATPase inh: 1

Results for Oc1ccccc1-c1nnc(SCCN2CCOCC2)n1Cc1ccccc1 ?
G6PDH counter: 2; DTT redox prof: 0; Tb hexokinase: 0; S1P3 antag: 8; p97 ATPase inh: 15*; p97 inh conf: 5

How did COc1ccccc1-c1noc(-c2ccccc2)n1 do in these assays?
G6PDH counter: 12; DTT redox prof: 0; Tb hexokinase: 1; S1P3 antag: 5; p97 ATPase inh: -2

Results for COc1ccc(OC)c(NS(=O)(=O)c2ccc(Cl)nc2)c1 ?
G6PDH counter: -5; DTT redox prof: -1; Tb hexokinase: -2; S1P3 antag: -6; p97 ATPase inh: -3

Results for CN(C)CCCOC(=O)c1cc2ccccc2o1 ?
G6PDH counter: 3; DTT redox prof: 0; Tb hexokinase: 38; S1P3 antag: -5; p97 ATPase inh: 1

How did Cc1ccc(N2C(=O)CS(=O)C(c3ccccc3)C2=O)cc1C (configuration not stated) do in these assays?
G6PDH counter: 3; DTT redox prof: -1; Tb hexokinase: -4; S1P3 antag: -14; p97 ATPase inh: 4

What do the screens show for `Oc1ccc(/C=N/NC(=S)Nc2cccnc2)c(O)c1`?
G6PDH counter: -14; DTT redox prof: 0; Tb hexokinase: -27; S1P3 antag: -6; p97 ATPase inh: 19*; p97 inh conf: 26*

How did CSc1ccccc1C(=O)N1CCc2ccccc2C1 do in these assays?
G6PDH counter: 4; DTT redox prof: -1; Tb hexokinase: 1; S1P3 antag: -10; p97 ATPase inh: 2

How did C(=N\Nc1nc(N2CCOCC2)nc(N2CCOCC2)n1)/c1ccco1 do in these assays?
G6PDH counter: 4; DTT redox prof: 6; Tb hexokinase: -7; S1P3 antag: 4; p97 ATPase inh: 18*; p97 inh conf: 9

Results for CN(C)S(=O)(=O)c1cccc(NC(=S)Nc2cccc3cnccc23)c1 ?
Tb hexokinase: -8; S1P3 antag: 1; p97 ATPase inh: 28*; p97 inh conf: 14

What do the screens show for `Cc1[nH][nH]c(=O)c1C(c1ccc(-c2cccc(Cl)c2)o1)c1c(C)[nH][nH]c1=O`?
Tb hexokinase: -6; S1P3 antag: -14; p97 ATPase inh: 36*; p97 inh conf: 34*

What do the screens show for `O=C(N/N=C/c1cc2c(cc1Br)OCO2)c1cccnc1`?
G6PDH counter: -3; DTT redox prof: 0; Tb hexokinase: -32; S1P3 antag: -7; p97 ATPase inh: 2

Results for CCCCCn1c(NC(=O)c2ccco2)c(S(=O)(=O)c2ccc(C)cc2)c2nc3ccccc3nc21 ?
G6PDH counter: 14; DTT redox prof: 1; Tb hexokinase: -10; p97 ATPase inh: 26*; p97 inh conf: 10

How did COC(=O)CC1Sc2ccccc2NC1=O (configuration not stated) do in these assays?
G6PDH counter: 4; DTT redox prof: 1; Tb hexokinase: 0; S1P3 antag: 11; p97 ATPase inh: 16*; p97 inh conf: 5

Results for CC(=O)N(/N=C1\Sc2ccccc2C1=O)c1ccc(C)cc1C ?
G6PDH counter: 1; DTT redox prof: 1; Tb hexokinase: 0; p97 ATPase inh: 2

Results for CN(C(=S)Nc1cccnc1)c1ccc(O)cc1 ?
G6PDH counter: 12; DTT redox prof: 0; Tb hexokinase: 5; S1P3 antag: -22; p97 ATPase inh: 18*; p97 inh conf: 7

What do the screens show for `N#CC1=C(N)NC(SCC(=O)c2ccc(Br)cc2)=C(C#N)C12CCCCC2`?
G6PDH counter: -1; DTT redox prof: 0; Tb hexokinase: -5; S1P3 antag: 4; p97 ATPase inh: 15*; p97 inh conf: 6
